# Laboratory results: PubChem BioAssay
# The source made the active and inactive calls. Unless noted, no rule for the calls is given here.
# Columns and labels:
# [1] = tested on: Wnt5a (protein binding on small-molecule microarray); assay: small molecules binding Wnt5a protein – biophysical, small-molecule microarray, 635/667 nm fluorescence, primary screen (AID 1142); conditions: 635 nm fluorescence, higher = more signal;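 also: fluorescence read at 667 nm with signal to noise per printed feature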
# [2] = ATP-based viability of Huh7 replicon cells – cell-based, CellTiter-Glo luminescence, basal, 48 h, cytotoxicity control for HCV replication inhibitor project, primary screen (AID 1143); conditions: higher = more signal, called active from +8 up or from −8 down;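 also: Huh7 hepatoma cells carrying a hepatitis C replication reporter with no stimulus; test concentration not given here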
# [3] = Pseudomonas biofilm growth suppression – PAO1 strain, BacTiter-Glo luminescence, LB-PBS, primary screen (AID 1144); conditions: P. aeruginosa PAO1 biofilm, 12 h, higher = more signal
# [4] = basal CRE-LacZ reporter activity in PC12 – cell-based, unstimulated, primary screen (AID 1145); conditions: no forskolin, luminescence, 4.5 h, higher = more signal, called active from +8 up or from −8 down
# [5] = forskolin-driven CRE-LacZ activity in PC12 – cell-based, CRE-LacZ reporter, forskolin-stimulated, primary screen (AID 1146); conditions: luminescence, 4.5 h, higher = more signal, called active from +8 up or from −8 down;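 also: PC12 cells with 6xCRE LacZ reporter stimulated by forskolin 10 µM; beta-galactosidase reporter signal reflecting CREB driven transcription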
# [6] = target: Streptavidin (Streptomyces avidinii) (UniProt P22629); assay: compounds binding control protein streptavidin – biophysical, small-molecule microarray, 635/667 nm fluorescence, artefact control for SMM compound annotation, primary screen (AID 1147); conditions: higher = more signal;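 also: signal reflects streptavidin binding to arrayed compounds as a control protein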
# Chain of Streptavidin (Streptomyces avidinii) (P22629 whole entry, looked up): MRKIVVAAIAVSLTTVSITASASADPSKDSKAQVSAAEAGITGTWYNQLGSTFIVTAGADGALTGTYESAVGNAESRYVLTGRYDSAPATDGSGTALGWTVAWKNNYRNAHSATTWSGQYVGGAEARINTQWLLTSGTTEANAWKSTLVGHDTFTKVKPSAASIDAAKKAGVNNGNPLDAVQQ
# [7] = probe aInhba binding on compound microarray – biochemical, small-molecule microarray, 635/667 nm fluorescence, primary screen (AID 1148); conditions: higher = more signal;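 also: score merges 667nm spot fluorescence with signal-to-noise for antibody binding to printed compounds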
# Torsin-1A (Homo sapiens) [8] = target: Torsin-1A (Homo sapiens) (UniProt O14656); assay: TOR1A wild-type binding on microarray – cell lysate, small-molecule microarray, lysate, 635/667 nm, primary screen (AID 1149); conditions: COS7 hTOR1A-WT lysate, 635 nm fluorescence, higher = more signal
# Chain of Torsin-1A (Homo sapiens) (O14656 whole entry, looked up): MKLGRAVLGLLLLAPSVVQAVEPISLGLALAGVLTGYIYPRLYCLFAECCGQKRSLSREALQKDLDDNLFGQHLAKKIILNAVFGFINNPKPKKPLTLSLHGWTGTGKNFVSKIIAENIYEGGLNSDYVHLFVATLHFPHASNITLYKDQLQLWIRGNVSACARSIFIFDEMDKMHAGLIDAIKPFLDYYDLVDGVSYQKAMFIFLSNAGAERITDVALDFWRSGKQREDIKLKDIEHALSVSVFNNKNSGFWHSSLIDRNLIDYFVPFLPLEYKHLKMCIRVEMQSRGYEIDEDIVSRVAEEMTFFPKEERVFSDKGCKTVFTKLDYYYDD
# Torsin-1A (Homo sapiens) [9] = target: Torsin-1A (Homo sapiens) (UniProt O14656); assay: torsin A mutant lysate binding on microarrays – cell lysate, small-molecule microarray, COS7 lysate, 635/667 nm fluorescence, primary screen (AID 1150); conditions: COS7 hTOR1A mutant lysate, 635 nm fluorescence, higher = more signal;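 also: score pools 667 nm emission and signal to noise measuring lysate protein binding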
# [10] = tested on: Sonic hedgehog protein (Shh); assay: Sonic hedgehog microarray binding compounds – biochemical, small-molecule microarray, 635/667 nm fluorescence, primary screen (AID 1151); conditions: 635 nm fluorescence, higher = more signal;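 also: Shh protein binding to compounds spotted on small-molecule microarray slides; score combines spot fluorescence intensity with signal-to-noise across triplicate slides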
SMILES,composite z-score [1],z-score [2],z-score [3],z-score [4],z-score [5],composite z-score [6],composite z-score [7],composite z-score (Torsin-1A (Homo sapiens) [8]),composite z-score (Torsin-1A (Homo sapiens) [9]),composite z-score [10]
Cc1ccc(F)cc1S(=O)(=O)N[C@@H]1CCN(Cc2ccc(Br)cc2)C1,-0.144,-3.58 (inactive),0.767 (inactive),0.764 (inactive),-1.64 (inactive),0.165,-0.0986,0.476,0.495,1.29
[N-]=[N+]=Nc1ccccc1[C@@H]1OC(c2ccc(OCCCO)cc2)=N[C@]1(Cc1ccccc1)C(=O)O,0.343,-0.626 (inactive),0.693 (inactive),1.05 (inactive),-1.43 (inactive),0.723,0.207,0.0692,0.285,-0.0767
O=C(Cc1ccccc1)[C@H]1C2C=CCCC(c3ccccc3)=C2CN1Cc1ccccc1 (stereo not given in full),0.0277,-0.408 (inactive),-0.886 (inactive),4.3 (inactive),-0.0521 (inactive),-0.144,-0.0494,0.219,-0.412,0.0701
COC(=O)C/C=C/C[C@]1(O)C(=O)N(C)c2ccccc21,0.0325,-1.2 (inactive),-0.716 (inactive),1.04 (inactive),-1.55 (inactive),-0.373,-0.104,0.325,0.582,0.775
CCCCC(CC)C(O)C1C=CC2C(=O)N(c3ccccc3)C(=O)C2N1Nc1ccc(C#N)cc1 (stereo not given),0.648,0.308 (inactive),-1.55 (inactive),0.819 (inactive),0.176 (inactive),1.18,0.722,-0.064,0.68,-0.387
COC(=O)[C@@]1(Cc2ccc(F)cc2)[C@H]2c3cc(C(=O)N(C)C)n(Cc4ccc(OC(F)(F)F)cc4)c3C[C@H]2CN1C(=O)c1ccccc1,0.0007,0.875 (inactive),-0.362 (inactive),0.397 (inactive),0.391 (inactive),0.686,0.0633,0.296,0.569,-0.817
Cc1ccc(S[C@]2(C(=O)NCC(F)(F)F)CC(=O)N(Cc3cc(C(F)(F)F)cc(C(F)(F)F)c3)[C@@H]2c2ccc(CO)cc2)cc1,-0.824,-0.262 (inactive),0.75 (inactive),0.182 (inactive),-0.0993 (inactive),-0.638,-0.0933,-1.5,-1.2,0.319
C=C(COC)/C(=C/C[C@H](OC(=O)c1ccncc1)c1ccc(CO)o1)c1cnc2ccccc2c1,0.304,0.114 (inactive),-0.268 (inactive),0.303 (inactive),-0.499 (inactive),1.16,-0.0933,0.299,0.732,2.07
CC(C)N1CC=CC23O[C@@H]4C=CCCOC(=O)C4[C@H]2C(=O)N(CCCO)[C@@H]3C1=O (stereo not given in full),-0.352,-2.89 (inactive),-0.614 (inactive),-0.749 (inactive),-0.313 (inactive),-0.912,-0.0933,-1.02,-0.457,0.403
CCCCCN1CC=CC23O[C@@H]4/C=C\CCCOC(=O)C4[C@H]2C(=O)N(C(C)CO)[C@@H]3C1=O (stereo not given in full),-0.917,0.194 (inactive),-1.24 (inactive),-1.43 (inactive),-1.24 (inactive),-0.783,-0.128,-3.18,-2.48,0.0074
COc1ccccc1CN1C(=O)c2ccccc2[C@](Cc2ccccc2I)(C(=O)O)[C@@H]1c1ccc(CO)cc1,0.638,-1.03 (inactive),0.776 (inactive),0.145 (inactive),-0.677 (inactive),1.09,0.0753,0.399,1.54,1.61
CC1CC/C=C\[C@H]2OC34C=CCN(C(C)(C)C)C(=O)[C@H]3N(CCCCCO)C(=O)[C@@H]4C2C(=O)O1 (stereo not given in full),-0.427,0.356 (inactive),0.477 (inactive),-0.35 (inactive),-0.928 (inactive),-0.719,-0.253,-0.201,-1.33,0.353
COc1ccc(C#Cc2ccc3c(c2)[C@]2(C(=O)N3)[C@H](c3ccc(O)cc3)N3[C@H](c4ccccc4)[C@H](c4ccccc4)OC(=O)[C@H]3[C@@H]2C(=O)Nc2nc3ccccc3s2)cc1,0.108,-1.62 (inactive),-0.52 (inactive),0.389 (inactive),-0.513 (inactive),1.02,0.0797,1.16,0.168,0.329
CCOC(=O)C1=C[C@@H](C(C)C)N(S(=O)(=O)c2ccc(C)cc2)[C@H]1c1ccc(C(F)(F)F)cc1,0.418,-3.82 (inactive),0.803 (inactive),0.939 (inactive),-1.13 (inactive),0.908,-0.12,0.505,0.682,0.217
CN1C(=O)C2C=CC(C(O)c3cccn3C)N(Nc3ccc([N+](=O)[O-])cc3[N+](=O)[O-])C2C1=O (stereo not given),0.28,0.515 (inactive),-0.255 (inactive),1.4 (inactive),1.36 (inactive),0.724,0.188,0.799,0.437,-0.0299
